# Laboratory results from PubChem BioAssay AID435005 (Broad Institute, 2010).
# Screen size: about 300,000 compounds; about 2,400 (0.8%) were called active.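 How the source made its calls: active means Every replicate reaches about 75%, or at least half do and their mean reaches it too (limit read from the data); inconclusive means At least half of replicates reach the limit but their mean does not; inactive means Under half of replicates reach the limit.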 Many of the other results were omitted from the sample, so actives are more common in it than they were.
# Assay: inhibitors of cytokine-induced beta cell apoptosis, primary screen, luminescence (AID 435005);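 further: 0% = cytokine-treated negative control wells and 100% = positive control rescue; higher means more ATP so stronger rescue from cytokine killing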
# Details: INS-1E cytokine-induced death, ATP luminescence, 48 h; hits give high values; percent of positive-control rescue, neutral wells zero; concentration not given here
row,SMILES,protection from apoptosis
1,Cc1cccc(NC(=O)Nc2nnc(-c3ccccc3)o2)c1,-2.12% (inactive)
2,COc1ccc(C2=Nn3c(nnc3-c3ccccc3OC)SC2)cc1OC1CCCC1,31.3% (inactive)
3,COc1cc(C(=O)NC2CCN(C)CC2)ccc1Nc1ncc2c(n1)N(C1CCC(O)CC1)CCC(=O)N2C (centres undefined),-0.596% (inactive)
4,C[C@]12CC[C@H](O)CC1=CCC1C2CC[C@@]2(C)C1CC[C@@H]2NC(=O)CCC(=O)O (some centres undefined),0.606% (inactive)
5,CCOC(=O)COc1ccc([N+](=O)[O-])cc1,-8.02% (inactive)
6,COc1cc(C(=O)NCC(c2ccco2)N2CCCC2)ccc1OCc1ccccc1 (centres undefined),0.158% (inactive)
7,CCOc1ccc(CN2CCN(Cc3c[nH]c4ccccc34)CC2)cc1,76.1% (active)
8,CCN(CC)C(=O)[C@H]1CC(CC(=O)NCc2ccco2)C(=O)N2CCc3c([nH]c4ccccc34)[C@]12C (some centres undefined),-1.53% (inactive)
9,C/C(N)=C(/C#N)C(=O)COC(=O)c1cc(-c2ccc(C)cc2)nc2ccccc12,80.7% (active)
10,O=C(N/N=C/c1ccccc1O)C1CCCC1,8.23% (inactive)
11,Cc1cccc(NC(=S)Nc2ccc(Cl)c(Cl)c2)c1,2.17% (inactive)
12,Cc1nc2ccccc2nc1N/N=C/c1ccc(O)cc1O,86.1% (active)
13,Clc1cccc(CN2COc3c(cc(Cl)c4cccnc34)C2)c1,85.5% (active)
14,O=C(CSc1nnc(N2CCOCC2)n1-c1cccc(F)c1)N1CCN(c2ccccn2)CC1,-0.686% (inactive)
15,CN(CC(=O)Nc1ccc(Cl)cc1)CC(=O)Nc1cccc2ccccc12,0.976% (inactive)
16,O=C(Nc1c2c(nc3ccccc13)CCCC2)c1ccccc1Br,-2.43% (inactive)
17,CCOc1cc(N2CCOCC2)c(OCC)cc1NC(=O)COc1cccc(Cl)c1,0.61% (inactive)
18,COc1ccc(N(C(=O)c2cccnc2)S(=O)(=O)c2ccc3c(c2)n(C)c(=O)n3C)cc1,-8.54% (inactive)
19,CC(=O)Nc1ccc(S(=O)(=O)NCCC(=O)N2CCN(c3ccccc3Cl)CC2)cc1,4.22% (inactive)
20,Cc1ccc(-c2c[n+](CC(=O)Nc3ccccc3)c3n2CCC3)cc1,-4.97% (inactive)
21,COc1cccc(/C(C)=N/Nc2ncc(Cl)cc2Cl)c1,-0.169% (inactive)

row,SMILES,protection from apoptosis
1,C[C@@H]1CN([C@@H](C)CO)C(=O)c2cc(NC(=O)C3CC3)ccc2O[C@H]1CN(C)C,0.593% (inactive)
2,COc1ccc(C(=O)Nc2cc(S(=O)(=O)N3CCCC3)ccc2Cl)cc1,-1.79% (inactive)
3,CC(=O)Nc1ccc(S(=O)(=O)Nc2ccc(N3CCOCC3)c(F)c2)cc1,2.71% (inactive)
4,Cc1cc2nc(-c3ccc(NC(=O)c4cccnc4)cc3)oc2cc1C,104% (active)
5,Nc1nonc1-n1nnc(C(=O)N/N=C/c2cc(Br)ccc2O)c1CSC1=NCCS1,86.6% (active)
6,NNC(=O)c1nnn(-c2nonc2N)c1CN1CCCC1,0.21% (inactive)
7,C/C(N)=C(/C#N)C(=O)COC(=O)c1cc(-c2ccccc2)nc2ccc(Br)cc12,7.58% (inactive)
8,Cc1cc(C(=O)NNC(=O)c2ccccc2O)c(C)o1,-1.18% (inactive)
9,Cc1oc2c(c1C(=O)N1CCOCC1)C(=O)c1ccccc1C2=O,108% (active)
10,COc1ccccc1NC(=O)/C=C/C(=O)O,-6.73% (inactive)
11,Cc1noc(C)c1S(=O)(=O)N(C)C[C@H]1Oc2ccc(NC(=O)C3CC3)cc2C(=O)N([C@H](C)CO)C[C@@H]1C,4.52% (inactive)
12,O=C(NCCc1c[nH]c2ccccc12)C1CCN(Cc2ccc(Br)cc2)CC1,-12.4% (inactive)
13,COc1ccc(Cl)cc1NC(=O)COC(=O)c1ccc(Br)o1,-10.1% (inactive)
14,CCCCN(C(=O)C1=NN(c2cc(C)ccc2C)C(=O)CC1)c1c(N)n(CCC)c(=O)[nH]c1=O,1.47% (inactive)
15,O=C(NCCc1ccccc1)C1CCN(S(=O)(=O)c2ccc(Br)s2)CC1,2.68% (inactive)
16,C/C(=N\NC(=O)c1ccccc1F)c1ccccn1,92% (active)
17,CCN(CC)c1ccc(/C=N/NC(=O)CNC(=O)c2cccnc2)cc1,4.98% (inactive)
18,CC1O[C@H](OC2C(COC3OC(CO)C(O)[C@H](O)C3O)OC(OC3CC[C@]4(C)C(CC[C@@]5(C)[C@@H]4C=C[C@]46OC[C@@]7(CCC(C)(C)C[C@H]74)C(O)C[C@@]56C)C3(C)C)C(O)C2O)C(O)C(O)C1O (some centres undefined),-6.92% (inactive)
19,CCOC(=O)C1=C(CCc2ccccc2)NC(=O)NC1c1ccc2ccccc2c1 (centres undefined),93.7% (active)
20,O=C(Nc1cccc(S(=O)(=O)N2CCCCC2)c1)c1cncc(Br)c1,-1.23% (inactive)
21,O=C(NCCOc1cccnc1)c1ccc(OC2CCN(Cc3ccccn3)CC2)cc1,120% (active)

row,SMILES,protection from apoptosis
1,Cc1cccc2nc(CSc3nc4[nH]ncc4c(=O)n3-c3cccc(Cl)c3)cc(=O)n12,92.7% (active)
2,COc1cccc(NC(=O)CSc2nnc(C3CCCCC3)n2N)c1,-3.75% (inactive)
3,COc1ccc(-c2csc(NC(=O)COC(=O)Cc3ccc(Cl)cc3Cl)n2)cc1,2.13% (inactive)
4,C/C(N)=C(/C#N)C(=O)COC(=O)c1cc(-c2cccc(Br)c2)nc2ccccc12,-5.26% (inactive)
5,CCOc1cc(N2CCOCC2)c(OCC)cc1NC(=O)COc1cccc2cccnc12,102% (active)
6,Fc1ccc(/C=N/Nc2nc(-c3cccnc3)nc3ccccc23)cc1,12.4% (inactive)
7,CCNc1nc(-c2cc3ccccc3o2)cs1,-12.4% (inactive)
8,CN(CC(=O)Nc1ccc(C(N)=O)cc1)S(=O)(=O)c1ccc2c(c1)OCCO2,-4.98% (inactive)
9,COc1ccc(CCNC(=O)COC(=O)Cc2ccccc2F)cc1,-2.5% (inactive)
10,Clc1ccc(CN2CCN(/N=C/c3cccnc3)CC2)cc1,-0.218% (inactive)
11,CCn1c(/C=C/c2ccc([N+](=O)[O-])o2)nc2ccccc2c1=O,104% (active)
12,O=C(Cc1ccc(Cl)c(Cl)c1)Nc1ccc(SC(F)F)cc1,-2.99% (inactive)
13,COc1ccc(C2CC(c3ccc(C)cc3)Nc3nc(N)nn32)cc1 (centres undefined),-2.94% (inactive)
14,Cc1ccc(S(=O)(=O)Nc2nc(C)cc(N/N=C/c3ccc(O)cc3)n2)cc1,-0.0503% (inactive)
15,Cc1csc2nc(COC(=O)c3cccc(N(C)C)c3)cc(=O)n12,0.447% (inactive)
16,COc1ccc(OCCCC(=O)Nc2cccc(S(=O)(=O)N3CCCCCC3)c2)cc1,-3.4% (inactive)
17,Cc1ccc(-n2[nH]c(C)c(/C=N/NC(=O)c3cccc([N+](=O)[O-])c3)c2=O)cc1C,106% (active)
18,O=C(CNC(=O)c1ccco1)NNC(=O)c1ccc(Br)cc1,-6.27% (inactive)
19,Cc1cc(C(=O)N/N=C/c2ccccn2)c2ccccc2n1,-6.79% (inactive)
20,COc1cccc2sc3cc(NCC[C@@H]4CCCN4C)ccc3c(=O)c12,-2.22% (inactive)
21,CCCCCCn1c(CN2CCCCC2)nc2c1c(=O)n(C)c(=O)n2C,2.42% (inactive)

row,SMILES,protection from apoptosis
1,COC(=O)C1=C(C)N(Cc2ccccc2)C(=NCCCOC(C)C)N[C@H]1c1ccccc1,11.4% (inactive)
2,O=C(c1cccc(Cl)c1)N1CCN(Cc2ccccc2)CC1,-9.96% (inactive)
3,CCCCCCSc1ccc([C@@H]2[C@H]3C(=O)N(CC)C(=O)[C@H]3[C@]3(C(=O)OC)CCCCN23)cc1,2.19% (inactive)
4,Cc1cc(NS(=O)(=O)c2ccc(NC(=O)c3cccnc3)cc2)nc(C)n1,-3.28% (inactive)
5,C/C(=N\NC(=O)c1ccccc1C)c1ccc(N2CCOCC2)cc1,-16.8% (inactive)
6,Cc1ccc(S(=O)(=O)N2CCN(C)CC2)cc1,4.63% (inactive)
7,Cc1occc1C(=O)Nc1cccc(S(=O)(=O)N2CCOCC2)c1,-3.05% (inactive)
8,CC[C@H]1CN2CCc3cc(OC)c(OC)cc3[C@@H]2C[C@@H]1C[C@H]1NCCc2cc(OC)c(OC)cc21,81.8% (active)
9,COc1ccc(CCNC(=O)COC(=O)c2cnc(Cl)c(Cl)c2)cc1,-3.76% (inactive)
10,Cc1ccc(Cl)cc1NC(=O)c1ccccn1,-1.51% (inactive)
11,CCC(CO)Oc1cc(NC(=O)c2cccc3ccccc23)c2ncn(C(C)C)c2c1 (centres undefined),4.17% (inactive)
12,CCOc1ccc(NC(=O)CCC(=O)N/N=C/c2ccc([N+](=O)[O-])s2)cc1,-9.66% (inactive)
13,CCOC(=O)c1c(NC(=O)c2ccc(S(=O)(=O)N(C)CC3CCCO3)cc2)sc2c1CC(C)(C)NC2(C)C (centres undefined),25.6% (inactive)
14,Oc1ccc(N=Nc2nccs2)c(O)c1,98.3% (active)
15,COc1cc(OC)c(OC)cc1/C=N/Nc1ncnc2c1[nH]c1ccc(C)cc12,6% (inactive)
16,C#CCOCCOCCOCCNc1nc(N2CCN(C(=O)[C@H](CO)n3cc([C@@H](N)C(C)C)nn3)CC2)nc(N2CCN(C(=O)[C@H](CCC(=O)O)n3cc([C@@H](N)[C@H](C)CC)nn3)CC2)n1,-6.94% (inactive)
17,COc1ccc(S(=O)(=O)N(C)C[C@@H]2Oc3ccc(NS(=O)(=O)c4cn(C)cn4)cc3C(=O)N([C@@H](C)CO)C[C@@H]2C)cc1,-2.08% (inactive)
18,O=C(N/N=C/c1ccc([N+](=O)[O-])o1)c1cn(-c2ccccc2)nc1-c1ccc(F)cc1,-1.79% (inactive)
19,Cc1nc2ccccc2cc1OCc1ccc(F)cc1,95.4% (active)
20,Cc1ccc2c(c1)NC(=O)[C@@]1(C)[C@@H](c3ccccc3)[C@H]3COc4ccc(Cl)cc4[C@@H]3N1C2=O,-5.63% (inactive)
21,O=C1COc2ccc(C(=O)COC(=O)c3ccccc3Cl)cc2N1,-5.54% (inactive)
